Test results published in PubChem BioAssay.

Test: small-molecule binders of probe aNOTCH3, primary screen, biochemical, small-molecule microarray, 635/667 nm fluorescence (AID 1120);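 further: probe is a biotin-tagged antibody raised against NOTCH3 rather than NOTCH3 protein; score merges spot fluorescence near 667 nm with spot signal to noise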
Details: higher = more signal

Compound | composite z-score
CCCN1C(=O)[C@@]2(CCS(=O)(=O)c3ccccc3)N=C(c3ccc(OCCCO)cc3)O[C@H]2c2ccccc21 | 0.0833
O=C(O)[C@@H]1Cc2c([nH]c3ccccc23)[C@@H](c2ccccc2)N1 | -0.082
C[C@@H]1CC[C@H]2C(=O)N3CCC[C@H]3C(=O)N2[C@H]1c1ccc(Br)cc1 | -0.261
CCC#CCN(Cc1ccccc1Br)[C@H](/C=C/c1ccccc1)[C@@H](O)Cc1ccccc1 | -0.132
[N-]=[N+]=NCc1ccccc1C[C@]1(C(N)=O)N=C(c2ccc(OCCCO)cc2)O[C@H]1c1ccccc1CN=[N+]=[N-] | 0.0254
C=CCC(OC(C)=O)[C@@H]1[C@@H](N(Cc2ccc(-c3ccccc3)cc2)C(=O)c2ccc(-c3ccccc3)cc2)c2cc(OCCCO)ccc2N1C(=O)Cc1ccc(OC)cc1 (stereo not given in full) | 0.0065
O=C1C[C@@](C(=O)NC2CC2)(c2ccc([N+](=O)[O-])cc2)[C@@H](c2ccc(CO)cc2I)N1CC12CC3CC(CC(C3)C1)C2 | 0.0538
Cc1ccc(N2C(=O)c3ccccc3[C@@H](C(=O)NCC(F)(F)F)[C@@H]2c2ccc(CO)cc2)nc1 | -0.185
C=CC[C@]1(C(=O)O)N=C(c2ccc(OCCCO)cc2)O[C@H]1c1ccccc1 | -0.0591

Test: small-molecule binders of probe aNOTCH2, primary screen, biochemical, small-molecule microarray, 635/667 nm fluorescence (AID 1121);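 further: score merges feature fluorescence read at 667 nm with its signal to noise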
Details: higher = more signal

Compound | composite z-score
COc1ccc(CCN2C(=O)[C@@]3(c4ccc([N+](=O)[O-])cc4)CC(=O)N(CC45CC6CC(CC(C6)C4)C5)[C@@H]3c3ccc(CO)cc32)cc1 | 0.0437
C=CCN1C(=O)[C@@]2(Cc3ccccc3)N=C(c3ccc(OCCCO)cc3)O[C@H]2c2ccccc21 | 0.2
CN1CCC(CCCO)=CC1C1CC1 (stereo not given) | -0.181
CC(C)N1CC=CC23O[C@@H]4/C=C\CCCOC(=O)C4[C@H]2C(=O)N(CCCCCO)[C@@H]3C1=O (stereo not given in full) | -0.169
COCCOC(=O)N1C(=O)[C@@]2(c3cc(C#CCC(C(=O)OC)C(=O)OC)ccc31)[C@H](C(=O)N1CCN(c3ncccn3)CC1)[C@H]1C(=O)O[C@H](c3ccccc3)[C@H](c3ccccc3)N1[C@@H]2c1ccc(O)cc1 | -0.0956
CCC(=O)[C@]12O[C@@]3([C@@H]4C(=O)OCC[C@@H]41)N(Cc1ccccc1)C(C)=C(C(=O)OC)[C@@H](c1ccccc1)N3C2=O | -0.164
COC(=O)[C@@]1(Cc2ccc(OC)cc2)[C@H]2c3cc(C(=O)N(C)C)n(Cc4ccc(C)c(F)c4F)c3C[C@H]2CN1C(=O)c1ccccc1 | -0.108
COc1cc(CO)cc(I)c1O[C@H]1C=C(C(=O)NCCO)C[C@@H](NCCc2c[nH]c3ccccc23)[C@@H]1O | -0.121
Cc1ccc(N2C(=O)c3ccccc3[C@](C)(C(=O)O)[C@@H]2c2ccc(CO)cc2)nc1 | -0.228
COC(=O)[C@@]1(Cc2ccccc2)[C@H]2c3cc(C(=O)N4CCCC4)n(CCN4CNCC4=O)c3C[C@H]2CN1C(=O)c1ccccc1 | -0.173
CO[C@@H]1COC(=O)[C@H](C)NC(=O)CC=C[C@@H](C)[C@H](OC)COC(=O)[C@H](C)NC(=O)CC=C[C@H]1C | -0.124
C=C(COC)/C(=C/C[C@@H](OC(C)=O)c1cccc(OCCO)c1)c1cc(C(=O)OC)ccc1OC | -0.125
CCOC(=O)C[C@H]1[C@H](OC(=O)c2ccccc2-c2ccccc2)[C@@H](NC(=O)c2ccc(-c3ccccc3)cc2)c2cc(OCCCO)ccc2N1C(=O)Cc1ccc(OC)cc1 | -0.0759
[N-]=[N+]=NCc1ccccc1C[C@]1(C(=O)N2CCCCC2)N=C(c2ccc(OCCCO)cc2)O[C@H]1c1ccccc1CN=[N+]=[N-] | -0.0817
CO[C@H]1COC(=O)[C@@H](OCc2ccccc2)C=C[C@H](C)[C@@H](OC)COC(=O)[C@H](OCc2ccccc2)C=C[C@@H]1C | -0.179
COCCOC(=O)N1C(=O)[C@@]2(c3cc(C#CCNC(N)=O)ccc31)[C@H](c1ccc(OCCO)cc1)N1[C@H](c3ccccc3)[C@H](c3ccccc3)OC(=O)[C@H]1[C@@H]2C(=O)Nc1nc2ccccc2s1 | -0.126
CCOC(=O)C1=CC[C@@H](c2ccc(-c3ccc(OCc4ccccc4)cc3)c(OC)c2)N(S(=O)(=O)c2ccc(C)cc2)[C@H]1c1ccccc1 | -0.146
Cc1ccc(S[C@]2(C(=O)O)CC(=O)N(Cc3ccccc3)[C@@H]2c2ccc(CO)cc2)cc1 | -0.154

Compound | composite z-score
Cc1ccc(S[C@]2(C(=O)NC(C)C)CC(=O)N(Cc3cc(C(F)(F)F)cc(C(F)(F)F)c3)[C@@H]2c2ccc(CO)cc2I)cc1 | -0.14
CO[C@@H]1COC(=O)[C@H](COCc2ccccc2)NC(=O)CC=C[C@@H](C)[C@H](OC)COC(=O)[C@H](COCc2ccccc2)NC(=O)CC=C[C@H]1C | -0.112
CCC1=C2CN(Cc3ccccc3Br)[C@@H]([C@@H](O)Cc3ccccc3)C2C=CCC1 (stereo not given in full) | -0.123
COCCOC(=O)N1C(=O)[C@@]2(c3cc(C#CCC(C(=O)OC)C(=O)OC)ccc31)[C@H](c1ccccc1OCCO)N1[C@H](c3ccccc3)[C@H](c3ccccc3)OC(=O)[C@H]1[C@@H]2C(=O)N1CCCCCCC1 | 0.36
CO[C@@H]1COC(=O)[C@@H]2CCCN2C(=O)CC=C[C@@H](C)[C@H](OC)COC(=O)[C@@H]2CCCN2C(=O)CC=C[C@H]1C | -0.141
C=C(COC)/C(=C/C[C@H](OC(C)=O)c1ccc(OCCO)cc1)c1cnc2ccccc2c1 | -0.108
CC(=O)Nc1ccc([C@H]2[C@H](C)CC[C@H]3C(=O)N4[C@@H](CC[C@@H](C)[C@@H]4c4ccc(NC(C)=O)cc4)C(=O)N32)cc1 | -0.195
CN(C)CCCC[C@@H]1NC(=O)[C@@H]2C[C@H](C(=O)O)[C@H](c3ccc(O)cc3)N2C1=O | -0.117
C[C@@H]1CC[C@H]2C(=O)N3[C@@H](CC[C@@H](C)[C@@H]3c3cccc(N4CCOCC4)c3)C(=O)N2[C@H]1c1cccc(Br)c1 | -0.0956
CCCN1C(=O)[C@@]2(CCS(=O)(=O)c3ccccc3)N=C(c3ccc(OCCCO)cc3)O[C@H]2c2ccccc21 | -0.0956
O=C(O)[C@@H]1Cc2c([nH]c3ccccc23)[C@@H](c2ccccc2)N1 | -0.0148
C[C@@H]1CC[C@H]2C(=O)N3CCC[C@H]3C(=O)N2[C@H]1c1ccc(Br)cc1 | -0.174
CCC#CCN(Cc1ccccc1Br)[C@H](/C=C/c1ccccc1)[C@@H](O)Cc1ccccc1 | -0.145
[N-]=[N+]=NCc1ccccc1C[C@]1(C(N)=O)N=C(c2ccc(OCCCO)cc2)O[C@H]1c1ccccc1CN=[N+]=[N-] | 0.0256
C=CCC(OC(C)=O)[C@@H]1[C@@H](N(Cc2ccc(-c3ccccc3)cc2)C(=O)c2ccc(-c3ccccc3)cc2)c2cc(OCCCO)ccc2N1C(=O)Cc1ccc(OC)cc1 (stereo not given in full) | -0.183
O=C1C[C@@](C(=O)NC2CC2)(c2ccc([N+](=O)[O-])cc2)[C@@H](c2ccc(CO)cc2I)N1CC12CC3CC(CC(C3)C1)C2 | -0.19
Cc1ccc(N2C(=O)c3ccccc3[C@@H](C(=O)NCC(F)(F)F)[C@@H]2c2ccc(CO)cc2)nc1 | -0.0674
C=CC[C@]1(C(=O)O)N=C(c2ccc(OCCCO)cc2)O[C@H]1c1ccccc1 | 0.0415
